Screening results as filed in PubChem BioAssay.
Rows were chosen to be rich in hits. Some 4.1% of all compounds tested hit in one or more screens of this group.
tim23-1 inh = tim23-1 yeast growth inhibition; S. cerevisiae tim23-1 growth, BacTiter-Glo luminescence, 24 h; inhibition, % at 20 µM; 1.3% of 330,000 active;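 active = growth inhibition of the mutant yeast at or above 50%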;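 also: temperature-sensitive mutant grown at 25 °C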
tim10-1 inh = tim10-1 yeast growth inhibition; S. cerevisiae tim10-1 ts strain growth, BacTiter-Glo, 24 h; inhibition, % at 20 µM; 2.2% of 330,000 active; AID 463190;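 active = inhibition of at least 40%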;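 also: mutant grown at 25 °C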
TIM10 inh = growth inhibitors of TIM10 yeast strain. S. cerevisiae TIM10 strain growth, BacTiter-Glo luminescence, 24 h. inhibition, % at 10 µM. 1.4% of 330,000 active. AID 463195;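 active = inhibition of 40% or more at the single tested concentration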;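 also: wild-type TIM10 isogenic control strain grown at permissive 25 °C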
NALP1 yeast inh = NALP1 inhibition | S. cerevisiae NALP1/ASC/caspase-1 growth, X-gal OD620, 72 h | inhibition, % at 10 µM | 0.61% of 280,000 active | AID 2071; in the data active = inhibition mostly above about 24%, no sharp cut-off; inactive = mostly below about 32%
PfHsp90 set2 = reduces growth (ATP signal) of yeast expressing P. falciparum Hsp90; S. cerevisiae expressing PfHsp90, BacTiter-Glo ATP, 48 h; yeast lacking PDR1 and PDR3 efflux regulators; inhibition, % at 9.4 µM; 0.32% of 310,000 active;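 active = every replicate shows inhibition above about 80%, whatever the replicate mean, limit read from the data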
NLRP3 yeast inh = NALP3 inhibition in yeast; Yeast reconstituted NLRP3/ASC/caspase-1, beta-gal luminescence, 24 h; inhibition, % at 10 µM; 0.39% of 330,000 active; AID 2825;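 active = inhibition of 50% or more; inactive = inhibition below 50%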
Numbers stand for hits; n = inactive; x = no result given.

SMILES	tim23-1 inh	tim10-1 inh	TIM10 inh	NALP1 yeast inh	PfHsp90 set2	NLRP3 yeast inh
CC(=O)O/N=C/c1c(N2CCOCC2)n(C)c2ccccc12	n	n	n	29	x	n
CC(NC(=O)c1ccco1)C(=O)N1CCc2ccccc2C1 (stereo not drawn)	n	n	n	43.0	n	n
O=C(COC(=O)/C=C/c1cccs1)Nc1nc(-c2ccccc2)cs1	n	n	n	63	n	n
COC(=O)c1ccc2nc(NC(=O)C(C)C)sc2c1	n	n	n	n	n	n
CCOC(=O)c1ccc(N2C(=O)CC(N3CCOCC3)C2=O)cc1 (stereo not drawn)	n	n	n	30	n	n
Cc1ccc(N=CNc2ccc(C)cc2C)c(C)c1	n	n	n	41.4	n	n
COc1ccc(C(=O)N2CCCC(Nc3ccc(F)cc3)C2)c(OC)c1 (stereo not drawn)	n	n	n	30	n	n
O=C(NN=C1C2CC3CC(C2)CC1C3)c1cccs1	n	n	n	41	n	n
COc1cccc(NC(=O)Nc2ccc3c(c2)OCO3)c1	n	n	n	n	n	n
CC1CCCC(C)N1CCOc1cc(N)ccc1C#N (stereo not drawn)	x	x	x	x	n	x
Cc1ccc(S(=O)(=O)N(C)C)cc1NC(=S)NC(C)CCCC(C)C (stereo not drawn)	n	n	n	n	n	n
C/[N+]([O-])=C\CC(=O)c1ccc(-c2ccccc2)cc1	n	n	n	28.8	n	n
COc1cc(CNC(C)(C)CO)cc(Br)c1OCc1ccc(Cl)cc1Cl	n	n	n	58	n	n
CCCCOc1ccc(CN2CCSCC2)cc1	n	n	n	n	n	n
CCOC(=O)C1CCN(C(=O)Cn2c(=O)c3cccn3c3cccnc32)CC1	n	n	n	n	n	n
Cc1ccc(-c2ccc(/C=N/n3cnnc3)o2)cc1	n	n	n	38.6	n	n
Cc1cccc(Nc2nc(N)c([N+](=O)[O-])c(N3CC(C)CC(C)C3)n2)c1 (stereo not drawn)	n	n	n	n	101	n
Clc1ccccc1-c1nn2c(COc3ccccc3)nnc2s1	n	n	n	40	n	n
CCOc1cc(CNC2CCCC2)cc(Cl)c1OCc1ccc(F)cc1	n	n	n	97	n	n
O=S(=O)(c1cc(Cl)ccc1Cl)n1cccn1	n	n	n	n	n	n
CCN(CC)CCn1c(NCc2ccccn2)nc2ccccc21	n	n	n	42	n	n
CCOc1ccc(Nc2nc3ccccc3n3nnnc23)cc1	n	n	n	42	n	n
c1ccc(OCCSc2nc3ccccc3[nH]2)cc1	n	n	n	n	n	n
CN1CCS/C1=C/C=C1\SC(=S)N(CC(=O)O)C1=O	n	n	n	n	n	n
CC(C)=C1C2CCC1C1C(=O)N(NC(=O)COc3ccc(Cl)c(C)c3)C(=O)C21 (stereo not drawn)	n	n	n	41.0	n	n
SMILES	tim23-1 inh	tim10-1 inh	TIM10 inh	NALP1 yeast inh	PfHsp90 set2	NLRP3 yeast inh
O=[N+]([O-])c1ccc(OCC(O)CN2CCN(c3ccccc3F)CC2)cc1 (stereo not drawn)	n	n	n	46	n	n
COc1cc([N+](=O)[O-])c(N2CCOCC2)c([N+](=O)[O-])c1OC	n	n	n	42	n	n
COc1cccc(NC(=O)/C=C/c2ccc(S(=O)(=O)N3CCOCC3)cc2)c1	n	n	n	x	n	n
Oc1ccc(Cl)cc1C1=NNC(c2cccs2)C1 (stereo not drawn)	n	n	n	n	n	n
Cc1ccc(NC(=O)CSCC(=O)NC2(C)CCS(=O)(=O)C2)cc1 (stereo not drawn)	n	n	n	x	n	n
COC(=O)c1sc(NC(=O)c2cc3c(s2)CCCC3)nc1C	n	n	n	33	n	n
CCOC(=O)c1c(N)nn(C(=O)C(C)C)c1-c1ccccc1	n	n	n	38	n	n
O=S(=O)(NCC1(N2CCOCC2)CCCCC1)c1ccc(F)c(F)c1F	n	n	n	x	n	n
CCOC(=O)N1CCN(C(=O)CN2C(=O)COc3ccc(C(C)(C)C)cc32)CC1	n	n	n	26	n	n
COc1ccc(-c2nc(CS(=O)CC(=O)NC3CCCCC3C)c(C)o2)cc1 (stereo not drawn)	n	n	n	n	n	n
CCN(CC)S(=O)(=O)c1cccc(C(=O)NC2CCCCC2)c1	n	n	n	n	n	n
COC1=C(Nc2ccc(O)cc2)C(=O)c2ccccc2C1=O	n	n	n	n	n	n
O=C(CSc1nnc(-c2ccccc2O)o1)N1CCCCC1	n	n	n	n	n	n
O=C1/C(=C\c2ccc(Cl)c(Cl)c2)CN(C(=O)CCN2CCOCC2)C/C1=C/c1ccc(Cl)c(Cl)c1	x	x	x	x	107.3	x
O=C(OCc1c(-c2ccccc2)ncc2ccccc12)c1cccs1	n	n	n	x	n	n
CC(C)(C)Nc1nc(Cl)nc(Nc2ccccc2)n1	n	n	n	n	n	n
CCSc1nnc(-c2c[nH]c3ccccc23)o1	n	n	n	37	n	n
COc1ccc(C(=O)NCCNC(C)=O)cc1S(=O)(=O)NCc1ccc(Cl)cc1	n	n	n	28.2	n	n
CCOC(=O)/C=C1\Nc2ccccc2OC1=O	n	n	n	47.0	n	n
CC(C)(C)NC(=S)N/N=C/c1cc(Br)c(O)c(Br)c1	n	n	n	n	n	n
CN(CC(=O)Nc1c(Cl)cccc1Cl)C(=O)CCC1CCCC1	n	n	n	n	n	n
COc1cc(CNc2cccc(F)c2)cc(Br)c1O	n	n	n	32	n	n
CCOC(=O)C1C(c2ccc(O)c(OC)c2)NC(=O)NC1(O)C(F)(F)F (stereo not drawn)	n	n	n	34	n	n
Cc1nc2c(cnn2CCO)c(=O)[nH]1	x	x	x	x	n	x
CCOC(=O)/C=C/C(=O)N1CCN(C(=O)/C=C/C(=O)OCC)CC1	n	n	n	x	n	n
SMILES	tim23-1 inh	tim10-1 inh	TIM10 inh	NALP1 yeast inh	PfHsp90 set2	NLRP3 yeast inh
O=C(NCCN1CCN(c2ccccc2)CC1)c1ccc(NC(=O)C2CCCO2)cc1 (stereo not drawn)	n	n	n	42	x	n
CCN(C(=O)CSc1nncs1)c1c(N)n(Cc2ccccc2)c(=O)[nH]c1=O	n	n	n	n	n	n
Cc1ccc(S(=O)(=O)N/N=C/c2c[nH]c3ccccc23)cc1	n	n	n	26	n	n
O=C1C2C3C=CC(CNS(=O)(=O)c4ccccc4[N+](=O)[O-])(O3)C2C(=O)N1c1ccccc1 (stereo not drawn)	n	n	n	n	111	n
CCN(CC)c1ccc(N=Cc2ccc([N+](=O)[O-])o2)cc1	n	n	n	76	n	n
C=C(C)Cc1c(C)c(C#N)c2nc3ccccc3n2c1NCCCN(C)C	n	n	n	n	x	n
COc1ccc(-c2csc(NC(=O)CC(C)C)n2)cc1	n	n	n	n	n	n
CCOC(=O)c1ccc(NC(=O)COc2ccc(S(=O)(=O)NC(C)CC)cc2)cc1 (stereo not drawn)	n	n	n	28	n	n
O=C(Nc1nnc(-c2ccc3c(c2)CCCC3)o1)c1ccc(Cl)cc1Cl	n	n	n	n	105	n
